Inconclusive results are not listed. A call without a number means that no potency is given here. Calls of active or inactive are those of the source. The call rests on the fitted dose curve.

In the experiment the target is Beta-2 adrenergic receptor (Homo sapiens) (UniProt P07550). The experiment can be described thus: Adrenergic beta2 receptor (ADRB2) small molecule antagonists, cell-based qHTS assay (AID 1963592). Further: nearly all actives have a fitted effect of over 50% in size. As to conditions: CHO-ADRB2 cells, isoproterenol-stimulated cAMP HTRF ratio, 0.5 h; series mostly up to 92.4 µM; activity change, negative = inhibition: at the top concentration. The source says: U.S. Tox21 Program National Center for Advancing Translational Sciences [NCATS] Division of Preclinical Innovation [DPI] U.S. Environmental Protection Agency [EPA] National Institutes of Environmental Health Sciences [NIEHS] National Toxicology Program [NTP] U.S. Food and Drug Administration [FDA] Tox21 Assay Overview: Beta adrenergic receptors (Beta-ARs) belong to the G-protein coupled receptor (GPCR) superfamily, includes three subtypes - beta1, beta2, and beta3. Beta1-AR is the predominant receptor subtype expressed in the heart, and beta2-AR is expressed in the kidney, lung, blood vessel and in the heart, and beta3 is found in the adipocytes. Beta1 and 2 ARs couple to Gs protein and elevate cyclic adenosine mono phosphate (cAMP), which activates protein kinase A and leads to the downstream signaling responsible for the physiological actions. Beta-AR agonists or antagonists are the most prescribed therapeutic agents for heart failure and asthma, and these were one of the first target receptors for the rational drug design. Tox21 10K compound library was screened using the cAMP-Gs dynamic assay (Cisbio Bioassays, Shelton, CT) to identify agonists/antagonists of the Gs-coupled human adrenergic, beta2 receptor (ADRB2) in the CHO-ADRB2 cell line (Codex BioSolutions, Inc. Gaithersburg, MD), which stably over-expresses ADRB2. The principle of cAMP-Gs dynamic assay is based on HTRF technology, which facilitates the fluorescence resonance energy transfer (FRET) between donor Europium cryptate and acceptor d2-labeled cAMP. The cAMP generated within cells competes with the red acceptor, d2-labled cAMP, for binding to the monoclonal anti-cAMP-cryptate (Europium donor). An increase in intracellular cAMP leads to the disruption of FRET signal, and the signal is inversely proportional to the cAMP concentration. Propranolol HCl (Sigma-Aldrich, St. Louis, MO) was used as a positive control in the screening.
Chain of Beta-2 adrenergic receptor (Homo sapiens) (P07550 whole entry, looked up): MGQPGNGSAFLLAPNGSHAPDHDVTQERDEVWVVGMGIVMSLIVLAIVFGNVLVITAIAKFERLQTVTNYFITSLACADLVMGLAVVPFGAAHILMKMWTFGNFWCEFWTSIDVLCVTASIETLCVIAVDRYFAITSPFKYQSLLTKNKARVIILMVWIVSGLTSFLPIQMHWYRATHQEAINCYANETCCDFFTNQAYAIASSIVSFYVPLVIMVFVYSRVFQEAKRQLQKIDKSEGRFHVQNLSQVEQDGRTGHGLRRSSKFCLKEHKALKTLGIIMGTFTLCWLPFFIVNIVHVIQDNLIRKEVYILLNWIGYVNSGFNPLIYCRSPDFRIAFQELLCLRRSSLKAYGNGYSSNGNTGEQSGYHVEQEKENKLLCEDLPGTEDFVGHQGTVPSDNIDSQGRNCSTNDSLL
Tox21 Assay Protocol Summary: CHO-ADRB2 cells were dispensed at 1,000/well in 4uL assay medium into white/solid 1536-well plates (Greiner Bio-One North America Inc., Monroe, NC) using a Multidrop Combi dispenser (ThermoFisher Scientific, Waltham, MA). The assay plates were incubated at 37C and 5% CO2 for an overnight (18-20hr). Then positive control and test compounds dissolved in DMSO were transferred to the assay plates at 23nL using a Pintool station (Wako, San Diego, CA). Following the compound and positive control transfer, 1uL agonist-stimulation mix containing 1nM Isoproterenol HCl, 100uM IBMX and 25uM Ro-20-1724 was added to each well of the assay plates using BioRAPTR Flying Reagent Dispenser (FRD, Beckman Coulter, Brea, CA). The assay plates were incubated at room temperature for 0.5hr. Then 2.5ul each d2-labled cAMP and anti-cAMP-cryptate solutions were added separately to each well of the assay plates using an FRD and the assay plates were incubated at room temperature for 1hr. The fluorescence signal was measured at two different wavelengths (665nm and 615nm) using an Envision plate reader (Perkin Elmer, Shelton, CT). Data were expressed as the ratio of 665 nm/615 nm.
As to `C=CC(=O)OCCO`, the Potency entry is “inactive”.
Take `Nc1ccc(-c2ccccc2)cc1`: the Potency result was “inactive”.
For `CCCCn1cc[n+](C)c1`, the Potency result is “inactive”.
Consider `O=C([O-])c1ccccn1.O=C([O-])c1ccccn1.O=C([O-])c1ccccn1.[Cr+3]`, for which the “activity change, negative = inhibition” value is 1% (inactive).
Turning to `NNC(=O)c1ccccc1`, the “activity change, negative = inhibition” value was -16.7% (inactive).
Take `COC(=O)Nc1nc2ccccc2[nH]1`: the Potency entry is “inactive”.
Consider `CCCCCCCCCCCOC(=O)c1ccccc1C(=O)OCCCCCCCCCCC`, for which the Potency result is “inactive”.
Turning to `Cl/C=C\CCl`, the “activity change, negative = inhibition” value was 6.75% (inactive).
As for `Clc1ccc(C(c2ccccc2Cl)C(Cl)(Cl)Cl)cc1` (stereo not given), the Potency entry is “inactive”.
Same read-out and setting: the result for `O=C(O)c1cc(Oc2ccc(C(F)(F)F)cc2Cl)ccc1[N+](=O)[O-]` reads “inactive”; that for `COP(=S)(OC)SCN1C(=O)c2ccccc2C1=O`, “inactive”.
For the compound `O=[N+]([O-])c1ccccc1O`, the Potency result was “inactive”.
`CC12CC1(C)C(=O)N(c1cc(Cl)cc(Cl)c1)C2=O` (stereo not given): the “activity change, negative = inhibition” value is -18.1% (inactive).
Regarding `CCNc1nc(Cl)nc(NC(C)(C)C#N)n1`, the Potency result is “inactive”.
For the compound `CC(C)OS(C)(=O)=O`, the “activity change, negative = inhibition” value was -4.29% (inactive).
With `CCCCC(CC)COC(=O)c1ccc(C(=O)OCC(CC)CCCC)c(C(=O)OCC(CC)CCCC)c1` (stereo not given), the Potency entry was “inactive”.
For the compound `CC1(C)C(=O)NC(=O)NC1=O`, the “activity change, negative = inhibition” value was 3.46% (inactive).
As for `ClC(Cl)=C(c1ccc(Cl)cc1)c1ccc(Cl)cc1`, the Potency result was “inactive”.
Consider `O=C(Nc1ccc(Br)cc1)c1cc(Br)cc(Br)c1O`, for which the Potency result was “inactive”.
`CCNc1nc(Cl)nc(NC(C)C)n1`: the Potency entry was “inactive”.
Turning to `Cc1ccc(O)c(C)c1`, the Potency result was “inactive”.
The same measure, in the same setting: then `Cc1cc(Cl)ccc1OCC(=O)O`, with “inactive”.
On to `COC[C@@H](NC(C)=O)C(=O)NCc1ccccc1`, for which the “activity change, negative = inhibition” value is 5.93% [at 42.5 µM] (inactive).
On to `C=CCN1C[C@H](C)N([C@H](c2ccc(C(=O)N(CC)CC)cc2)c2cccc(OC)c2)C[C@H]1C`, for which the “activity change, negative = inhibition” value was 2.84% [at 42.5 µM] (inactive).
In the case of `ClCc1cccnc1`, the “activity change, negative = inhibition” value is 2.44% (inactive).
Consider `CN(C)C(=O)C(c1ccccc1)c1ccccc1`, for which the Potency result is “inactive”.
Turning to `CC(C)(C)OOC(C)(C)CCC(C)(C)OOC(C)(C)C`, the “activity change, negative = inhibition” value was -4.77% (inactive).
For `O=C(O)C1C2CCC(O2)C1C(=O)O` (stereo not given), the Potency entry is “inactive”.
Turning to `CC(=O)C1CCOC1=O` (stereo not given), the Potency entry was “inactive”.
For `CN(CCCC(=O)c1cccnc1)N=O`, the “activity change, negative = inhibition” value is -10.8% (inactive).
On to `CCN(CC)C1CCCCC1`, for which the “activity change, negative = inhibition” value was -5.29% (inactive).
Regarding `CCCCN=C=O`, the “activity change, negative = inhibition” value is -1.45% (inactive).
Consider `C=CCOC(Cn1ccnc1)c1ccc(Cl)cc1Cl` (stereo not given), for which the Potency entry is “inactive”.
Take `C1CS1`: the “activity change, negative = inhibition” value is 1% (inactive).
Regarding `COC(=O)c1sccc1S(=O)(=O)NC(=O)Nc1nc(C)nc(OC)n1`, the Potency entry was “inactive”.
Take `C#CCOC(=O)/C=C(C)/C=C/CC(C)CCCC(C)C` (stereo not given): the “activity change, negative = inhibition” value was -2.45% (inactive).
Take `O=[N+]([O-])c1c(Cl)c(Cl)c(Cl)c(Cl)c1Cl`: the Potency result is “inactive”.
In the case of `c1ccc2c(c1)Nc1ccccc1S2`, the “activity change, negative = inhibition” value is -17.9% [at 42.5 µM] (inactive).
For the compound `c1ccc2c(c1)CCCC2`, the Potency entry was “inactive”.
On to `O=C(O)C1C(C(=O)O)C2(Cl)C(Cl)=C(Cl)C1(Cl)C2(Cl)Cl` (stereo not given), for which the Potency result was “inactive”.

The values above are taken from PubChem BioAssay (Tox21).
